# Assay results reported in PubChem BioAssay (NCI).
# Compounds without any hit were thinned out: in the full panel of roughly 79,000, 15% have a hit. A number with no mark means an inactive call. Calls of active or inactive are those of the source. No stated cut-off is given here; in the data, active means growth inhibition above about 70%; inactive means the rest.
# Assay: NCI Yeast Anticancer Drug Screen. Data for the mec2-1 strain (AID 157)
# Details: S. cerevisiae mec2-1 strain, at 50.0 µM (retest, dose inferred, filed as 5.0), active compounds read high
# Method in brief: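 mec2-1 yeast strain, carrying an alteration in DNA damage repair or cell cycle control, was exposed to compounds; growth inhibition was measured relative to vehicle-treated controls.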
row,SMILES,growth inhibition
1,CCCCCCCCc1ccc2c3ccccc3c3ccccc3c2c1,-5%
2,O=C1C(=O)c2ccc(Br)cc2C(O)=C1C(c1ccccc1)c1ccccc1,70% (active)
3,CN(C)Cc1ccc2[nH]c3c(c2c1)CCCC3,72% (active)
4,COc1ccc(NC(=O)Nc2ccc(Cl)cc2)nn1,-3%
5,CO/N=C/c1cc(NC(=S)c2ccoc2C)ccc1Cl,-17%
6,O=C(Sc1c(-c2ccccc2)c(=O)n(-c2ccccc2)c(=S)n1-c1ccccc1)c1cccs1,95% (active)
7,O=C1/C(=C/c2ccc(F)cc2)CNC/C1=C\c1ccc(F)cc1,36%
8,O=c1cc2cccccc-2cc1O,95% (active)
9,Oc1c(Br)cc(Br)cc1-c1ccccc1,100% (active)
10,C(=[CH]/[Sn]([c]1ccccc1)([c]1ccccc1)[c]1ccccc1)/c1ccccc1,94% (active)
11,CCCCCCCCCN1CCNC1=S,30%
12,O=C1C/C(=C\c2ccccc2)C(=O)c2ccccc2N1,16%
13,CN(C)C(=O)Nc1ccc(Cc2ccc(NC(=O)N(C)C)cc2)cc1,-32%
14,C=C1CC(C)(COc2ccc3c(C)c(Cl)c(=O)oc3c2)OC1=O (stereo not given),97% (active)
15,CC[C@@]1(OP(=O)(O)O)C(=O)OCc2c1cc1n(c2=O)Cc2cc3ccccc3nc2-1,95% (active)
16,O=S(=O)(Sc1ccccc1)C(c1ccccc1)c1ccccc1,71% (active)
17,CCOC(=O)c1c(N)sc2c1CCCCC2,-25%
18,CCCCCCCCCCCCCCNCCN,33%
19,CCCN(CCC)CCNc1ccc(C)c2sc3ccccc3c(=O)c12,100% (active)
20,CC1CC2(C)ON=C(c3ccccc3)N2c2ccccc2S1 (stereo not given),93% (active)

row,SMILES,growth inhibition
1,COc1ccc(N=NN2CCCC2)cc1,27%
2,S=C(Nc1ccccc1)NC1CC2C=CC1CC2 (stereo not given),-12%
3,C=CCOC(=O)C(O)C(CC)CCCCC (stereo not given),87% (active)
4,NC(=O)c1ccccc1C(=O)O,-2%
5,CS(=O)(=O)c1cc(=O)c2ccccc2s1,99% (active)
6,O=C([O][Sb]([O]C(=O)C(Cl)(Cl)Cl)([c]1ccccc1)([c]1ccccc1)[c]1ccccc1)C(Cl)(Cl)Cl,56%
7,CCCCCCCCCCCCCCCCCCOP(=O)([O-])OCC[N+](C)(C)C,99% (active)
8,Nc1ccc(SCCCc2c(N)nc(N)nc2N)cc1,-8%
9,O=C1C=CC(=O)c2c1cc1ccccc1c2O,99% (active)
10,CCN(CC)CC(O)CNc1ccc(NCC(O)CCl)c2c1C(=O)c1ccccc1C2=O (stereo not given),98% (active)
11,N#Cc1c(N)nc2c(N=Nc3ccccc3)c(N)nn2c1Nc1ccccc1,39%
12,CC(O)c1c2ccccc2cc2ccccc12 (stereo not given),58%
13,Cc1ccccc1NC(=O)C1C(=O)N(c2ccccc2C)C(=O)/C1=N/O (stereo not given),4%
14,O=Cc1ccc(-c2nccc3c2[nH]c2ccccc23)o1,17%
15,C=CC(C)(CCC=C(C)C)OC(=O)Nc1ccccc1 (stereo not given),-25%
16,Oc1ccc(-c2nnc(-c3ccc(Cl)cc3Cl)o2)cc1,82% (active)
17,C/C=C1\CC(C)(CC)C(C#N)(C#N)C(N)=C1C#N (stereo not given),0%
18,Cc1nc(-c2ccccc2)nc2c1nc(C(C)C)n2Nc1ccccc1,41%
19,Cc1csc2c1C(=O)c1ccsc1C2=O,99% (active)
20,COc1cc(Nc2ccc(Oc3ccc(O)cc3)cc2)c2ncccc2c1,51%
